Eight compounds from PubChem BioAssay (Tox21) can be followed below.

Values joined by “and” are separate entries in the source; they are usually repeats but may differ in a detail not shown here. Identical values can stand only once. Results filed as inconclusive are left out. A structure can be active in one record and inactive in another. Active and inactive are the calls of the source. Unless noted, calls come from the whole dose curve.

Assay [1] in a line: Nuclear factor erythroid 2-related factor 2/antioxidant responsive element (Nrf2/ARE) small molecule agonists: qHTS cell viability counter screen in human keratinocytes (AID 1919968; active = well fitted curve in the direction sought with a large enough effect in the repeat runs; an effect the other way counts as inactive or inconclusive; note: nearly all actives have a fitted effect of over 55% in size; note: potency is the fitted concentration of half-maximal effect). In a few lines:
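Stably transfected HaCaT (KeratinoSens), 1,500/well. Test agents in DMSO were applied for 23 h, 37 C/5% CO2. CellTiter-Fluor was incubated 1 h before the fluorescence read.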
On the technique in general: In qHTS, concentration-response curves come from the screen itself.

Assay [2] concerns the target Gonadotropin-releasing hormone receptor (Homo sapiens) (UniProt P30968). The assay can be described thus: Human gonadotropin-releasing hormone receptor (GnRHR) small molecule agonists, calcium flux assay in GnRHR-HEK293 cells (AID 1920063). Note: nearly all actives have a fitted effect of over 35% in size. In a few lines:
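Stable human GnRHR HEK293 line. 18 h plating, then calcium dye for 1 h at 37 C. Agonist-mode compound addition from DMSO stocks; fluorescence monitored 3 min.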
For orientation: A change in cytosolic calcium serves as a functional read-out for many receptors and channels.

The target in assay [3] is KiSS-1 receptor (Homo sapiens) (UniProt Q969F8). The experiment in a line: Human kisspeptin (KISS1R) small molecule agonists, calcium flux assay in KISS1R-HEK293 cells (AID 1920064; active = well fitted curve in the direction sought with a large enough effect in the repeat runs; an effect the other way counts as inactive or inconclusive). In a few lines:
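After overnight (18 h) culture at 37 C/5% CO2, human KISS1R-HEK293 cells received calcium dye for 1 h, then test compound; emission at 540 nm (excitation 480 nm) was tracked for 3 min.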

Assay [4] can be described thus: G protein-coupled receptor (GPCR) small molecule agonists, calcium flux assay: HEK293 wild type cell line counter screen (AID 1920065). In a few lines:
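Following 18 h incubation at 37 C/5% CO2, plates got calcium dye for 1 h; compounds, ATP or DMSO were then pinned in and fluorescence followed kinetically (480/540 nm).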

The nature of assay [5]: p53 small molecule agonists, cell-based qHTS assay with human liver microsomes (AID 1963577).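 Note: p53 response element beta-lactamase reporter cells with liver microsomes plus NADPH.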 In a few lines: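 Steps: plate p53RE-bla cells, incubate 5 h at 37 C; add compound in DMSO; add microsomes (0.5 mg/mL final) and NADPH (0.5 mg/mL final); incubate 16 h at 37 C; add LiveBLAzer, 2 h RT; read fluorescence.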
Assay [6] in a line: p53 small molecule agonists, cell-based qHTS assay with rat liver microsomes (AID 1963578). In a few lines:
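Metabolic activation is supplied by rat liver microsomes with NADPH (each 0.5 mg/mL final). p53RE-bla cells incubate with compound 16 h at 37 C; reporter activity is measured by LiveBLAzer fluorescence.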

The nature of assay [7]: p53 small molecule agonists, cell-based qHTS assay with human liver microsomes: qHTS cell viability counter screen (AID 1963579). Note: nearly all actives have a fitted effect of over 45% in size. Note: potency is the fitted concentration of half-maximal effect. In a few lines: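 After the 460/530 nm beta-lactamase read, CellTiter-Glo was added to the same wells and luminescence measured after 30 min at room temperature, giving viability of p53RE-bla cells treated 16 h with compounds plus microsomes and NADPH.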

Assay [8] in a line: p53 small molecule agonists, cell-based qHTS assay: qHTS cell viability counter screen (AID 1963581). Note: nearly all actives have a fitted effect of over 45% in size. In a few lines: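 qHTS counter screen: 16 h compound exposure at 37 C of p53RE-bla HCT-116 cells (4,000 per well, seeded 5 h prior), cell viability by ATP luminescence.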
Assay [9] can be described thus: p53 small molecule agonists, cell-based qHTS assay (AID 1963582; active = well fitted activation curve with a large enough effect in the signal ratio in the repeat runs, not every such curve was filed as active; the % refers to the signal ratio; note: potency is the fitted concentration of half-maximal effect). In a few lines:
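Measured: fluorescence from cleaved LiveBLAzer substrate. System: p53RE-bla cells, 16 h compound treatment at 37 C, 2 h substrate step at room temperature.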

For assay [10], the target named is 5-hydroxytryptamine receptor 2A (Homo sapiens) (UniProt P28223). The assay can be described thus: 5-hydroxytryptamine receptor 2A (HTR2A) small molecule antagonists, cell-based qHTS assay (AID 1963586). Note: nearly all actives have a fitted effect of over 45% in size. In a few lines: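 CHO cells stably expressing human HTR2A were plated for 18 h at 37 C, then loaded with calcium dye for 1 h. Compounds were preincubated 5 min at room temperature before DOI (4 nM solution) was added. Kinetic fluorescence was read for 3 min.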

The target is the same in assay [11]. The experiment in a line: 5-hydroxytryptamine receptor 2A (HTR2A) small molecule agonists, cell-based qHTS assay (AID 1963587). Note: nearly all actives have a fitted effect of over 30% in size. In a few lines: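 Kinetic calcium-flux fluorescence (2 min, 1 sec intervals) after compound addition in agonist mode. HTR2A-CHO cells were cultured 18 h, then dye-loaded 1 h at 37 C.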
For assay [12], the target named is Muscarinic acetylcholine receptor M1 (Homo sapiens) (UniProt P11229). The experiment in a line: Cholinergic receptor muscarinic 1 (CHRM1) small molecule antagonists, cell-based qHTS assay (AID 1963588). Note: nearly all actives have a fitted effect of over 40% in size. In a few lines: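 Compounds were tested at 15 concentrations in three independent runs. Dye-loaded CHRM1-CHO cells were exposed 5 min at room temperature before stimulation by acetylcholine added at 50nM. Intracellular calcium was read kinetically on FDSS for 3 min.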

The target is the same in assay [13]. The experiment in a line: Cholinergic receptor muscarinic 1 (CHRM1) small molecule agonists, cell-based qHTS assay (AID 1963589). Note: nearly all actives have a fitted effect of over 35% in size. In a few lines:
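Kinetic fluorescence (1 s intervals) of calcium-sensitive dye in human M1 CHO cells after compound addition; cells pre-incubated 18 h at 37 C/5% CO2 and dye-loaded 1 h.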

The nature of assay [14]: cAMP Responsive Elements (CRE) small molecule agonists, cell-based qHTS assay (AID 1963590). In a few lines:
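Test agents in DMSO were incubated 3 h at 37 C/5% CO2 with CRE-bla HEK 293T cells seeded 18 h earlier; LiveBLAzer B/G FRET substrate was added and read after 2 h at room temperature.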

The nature of assay [15]: cAMP Responsive Elements (CRE) small molecule antagonists, cell-based qHTS assay (AID 1963591; active = well fitted inhibition curve with a large enough effect in the signal ratio in the repeat runs, not every such curve was filed as active; the % refers to the signal ratio). In a few lines:
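Reporter line CRE-bla HEK 293T in dialyzed-FBS DMEM; cells preincubated 18 h, treated 3 h with compound plus NKH477 (0.25 uM final); LiveBLAzer FRET, 2 h RT.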

In assay [16] the target is Beta-2 adrenergic receptor (Homo sapiens) (UniProt P07550). The experiment in a line: Adrenergic beta2 receptor (ADRB2) small molecule antagonists, cell-based qHTS assay (AID 1963592). Note: series mostly up to about 92 µM; nearly all actives have a fitted effect of over 50% in size. In a few lines:
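Assay format: CHO-ADRB2 cells, 18-20hr seeding at 37C/5% CO2, then compound plus 1nM isoproterenol agonist mix for 0.5hr RT. Homogeneous time-resolved fluorescence cAMP detection after 1hr, expressed as 665/615 nm ratio.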

The target is the same in assay [17]. The experiment in a line: Adrenergic beta2 receptor (ADRB2) small molecule agonists, cell-based qHTS assay (AID 1963593).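 Note: CHO cells stably overexpressing human ADRB2.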 In a few lines: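 CHO cells stably over-expressing ADRB2 were plated overnight at 37C, then dosed with compounds plus a stimulation mix containing 100uM IBMX and 25uM Ro-20-1724 for 0.5hr at room temperature. cAMP was measured by HTRF competition, 1hr.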

Assay [18] deals with D(2) dopamine receptor (Homo sapiens) (UniProt P14416). The assay can be described thus: Dopamine D2 receptor (DRD2) small molecule agonists, cell-based qHTS assay (AID 1963594). Note: nearly all actives have a fitted effect of over 35% in size. In a few lines: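 cAMP accumulation in DRD2-HEK293 cells measured by HTRF after 1 h detection; compounds added 10 min before NKH477 (200nM […]) forskolin-analogue stimulation, 30 min at room temperature, with Ro20-1724 present at 0.1 mM final.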

Assay [19] shares this target. The experiment in a line: Dopamine D2 receptor (DRD2) small molecule antagonists, cell-based qHTS assay (AID 1963595; active = well fitted inhibition curve with a large enough effect in the signal ratio in the repeat runs, with a control signal flat; the % refers to the signal ratio; note: potency is the fitted concentration of half-maximal effect). In a few lines:
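Cells were plated and grown for 24 h at 37 °C. Ro20-1724 (0.1 mM final) went in first, then compound for 10 min. NKH477 (200 nM) with quinpirole (12 nM) followed for 30 min at RT, then HTRF detection reagents for 1 h.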

The nature of assay [20]: p53 small molecule agonists, cell-based qHTS assay with rat liver microsomes: qHTS cell viability counter screen (AID 1963580). Note: nearly all actives have a fitted effect of over 45% in size. In a few lines:
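Cytotoxicity counter screen: intracellular ATP read by CellTiter-Glo luminescence in the p53 reporter wells. HCT-116 p53RE-bla cells were treated for 16 h at 37 C alongside rat liver microsomes and NADPH, each 0.5 mg/mL final.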

Sequence of Gonadotropin-releasing hormone receptor (Homo sapiens) (P30968 whole entry, looked up): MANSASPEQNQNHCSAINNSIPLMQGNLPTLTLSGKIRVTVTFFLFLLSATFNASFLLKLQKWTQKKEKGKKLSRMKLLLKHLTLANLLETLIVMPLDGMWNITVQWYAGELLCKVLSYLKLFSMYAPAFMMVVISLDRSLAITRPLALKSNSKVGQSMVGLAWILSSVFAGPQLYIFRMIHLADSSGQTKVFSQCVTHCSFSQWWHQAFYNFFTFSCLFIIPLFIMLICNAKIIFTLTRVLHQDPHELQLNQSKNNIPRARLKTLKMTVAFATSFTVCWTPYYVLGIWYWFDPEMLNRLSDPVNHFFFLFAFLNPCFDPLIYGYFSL
Sequence of KiSS-1 receptor (Homo sapiens) (Q969F8 whole entry, looked up): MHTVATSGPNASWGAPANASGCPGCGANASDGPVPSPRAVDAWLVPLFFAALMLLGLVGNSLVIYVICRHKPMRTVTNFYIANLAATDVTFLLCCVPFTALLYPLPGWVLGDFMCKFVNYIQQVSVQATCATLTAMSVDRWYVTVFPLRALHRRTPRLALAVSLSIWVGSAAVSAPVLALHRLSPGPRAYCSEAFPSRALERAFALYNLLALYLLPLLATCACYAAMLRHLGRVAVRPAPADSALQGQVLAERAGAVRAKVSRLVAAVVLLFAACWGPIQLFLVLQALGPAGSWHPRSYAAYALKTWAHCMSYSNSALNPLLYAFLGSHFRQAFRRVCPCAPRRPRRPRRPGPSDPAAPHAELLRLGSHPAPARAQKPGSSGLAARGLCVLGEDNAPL
Sequence of D(2) dopamine receptor (Homo sapiens) (P14416 whole entry, looked up): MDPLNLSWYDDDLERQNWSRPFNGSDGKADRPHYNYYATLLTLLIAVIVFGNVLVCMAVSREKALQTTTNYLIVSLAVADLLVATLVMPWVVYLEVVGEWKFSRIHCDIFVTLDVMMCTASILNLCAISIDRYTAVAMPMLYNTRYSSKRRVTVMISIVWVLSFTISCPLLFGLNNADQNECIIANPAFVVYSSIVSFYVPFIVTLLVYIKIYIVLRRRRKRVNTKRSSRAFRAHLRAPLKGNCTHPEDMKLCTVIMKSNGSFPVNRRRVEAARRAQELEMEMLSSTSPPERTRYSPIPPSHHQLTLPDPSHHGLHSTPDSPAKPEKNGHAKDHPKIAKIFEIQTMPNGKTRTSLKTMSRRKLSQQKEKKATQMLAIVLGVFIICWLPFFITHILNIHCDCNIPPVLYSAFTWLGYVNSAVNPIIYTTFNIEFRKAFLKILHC
Sequence of Muscarinic acetylcholine receptor M1 (Homo sapiens) (P11229 whole entry, looked up): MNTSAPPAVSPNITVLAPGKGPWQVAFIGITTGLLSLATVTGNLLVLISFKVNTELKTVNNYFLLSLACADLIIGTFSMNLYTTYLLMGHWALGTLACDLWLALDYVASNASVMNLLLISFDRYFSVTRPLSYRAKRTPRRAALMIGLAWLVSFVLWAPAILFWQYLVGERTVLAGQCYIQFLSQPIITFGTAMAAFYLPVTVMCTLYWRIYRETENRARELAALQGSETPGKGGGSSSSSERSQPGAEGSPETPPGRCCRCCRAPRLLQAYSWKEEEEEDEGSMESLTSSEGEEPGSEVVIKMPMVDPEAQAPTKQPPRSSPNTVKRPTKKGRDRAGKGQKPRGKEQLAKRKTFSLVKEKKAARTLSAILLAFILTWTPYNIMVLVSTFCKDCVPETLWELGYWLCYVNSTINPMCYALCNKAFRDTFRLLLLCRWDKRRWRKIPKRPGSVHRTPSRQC
Sequence of 5-hydroxytryptamine receptor 2A (Homo sapiens) (P28223 whole entry, looked up): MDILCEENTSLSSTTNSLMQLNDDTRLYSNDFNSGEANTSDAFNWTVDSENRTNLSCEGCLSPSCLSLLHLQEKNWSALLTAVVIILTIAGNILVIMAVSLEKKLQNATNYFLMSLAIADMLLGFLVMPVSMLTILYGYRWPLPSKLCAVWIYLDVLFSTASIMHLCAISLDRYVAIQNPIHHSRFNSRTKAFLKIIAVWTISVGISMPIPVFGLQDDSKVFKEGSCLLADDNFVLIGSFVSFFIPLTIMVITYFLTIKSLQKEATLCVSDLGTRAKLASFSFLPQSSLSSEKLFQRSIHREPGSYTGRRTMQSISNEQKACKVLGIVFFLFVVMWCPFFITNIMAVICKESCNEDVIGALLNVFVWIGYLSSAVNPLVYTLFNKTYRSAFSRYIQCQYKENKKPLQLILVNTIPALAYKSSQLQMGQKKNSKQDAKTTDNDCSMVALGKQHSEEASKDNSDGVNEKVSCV
Sequence of Beta-2 adrenergic receptor (Homo sapiens) (P07550 whole entry, looked up): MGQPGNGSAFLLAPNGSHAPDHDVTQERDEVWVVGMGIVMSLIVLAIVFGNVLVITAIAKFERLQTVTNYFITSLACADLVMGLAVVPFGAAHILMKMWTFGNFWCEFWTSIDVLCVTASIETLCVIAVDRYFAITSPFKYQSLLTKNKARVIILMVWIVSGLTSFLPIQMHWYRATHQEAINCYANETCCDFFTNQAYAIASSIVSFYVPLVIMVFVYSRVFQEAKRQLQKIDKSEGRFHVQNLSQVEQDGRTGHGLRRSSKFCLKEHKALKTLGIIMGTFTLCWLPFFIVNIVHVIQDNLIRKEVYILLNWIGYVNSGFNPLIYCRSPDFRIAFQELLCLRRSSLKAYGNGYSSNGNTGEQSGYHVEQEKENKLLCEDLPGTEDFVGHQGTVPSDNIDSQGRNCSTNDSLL

Regarding `C=C(C)[C@@H]1CC=C(C)CC1`, the Potency entry in assay [1], in assay [2], in assay [3], in [4], in [5] and in assay [6] was “inactive” throughout. Also, the Potency entry in assay [7], in [8], in assay [9], in assay [10], in assay [11] and in [12] was “inactive” throughout. Moreover, the Potency entry in assay [13], in assay [14], in assay [15], in [16], in [17] and in [18] was “inactive” in each case. For the same compound, the Potency entry in [19] is “inactive”.

For the compound `C=CC(=O)OCCOc1ccccc1`, the Potency result in assay [1], in [2], in assay [3], in assay [4], in assay [5] and in assay [6] was “inactive” throughout. The Potency result in assay [7], in [20], in [9], in assay [11], in assay [12] and in [13] was “inactive” in each case. Moreover, the Potency entry in assay [16], in assay [18] and in [19] was “inactive” throughout.

As for `C1CCC2=NCCCN2CC1`, the Potency entry in assay [1], in [2], in [3], in assay [4], in assay [5] and in assay [6] was “inactive” throughout. The Potency result in assay [7], in assay [20], in [9], in [10], in [12] and in assay [13] was “inactive” throughout. The Potency entry in assay [14], in [15], in assay [16], in assay [18] and in [19] was “inactive” in each case.

With `CCCCCCOC(=O)c1ccccc1`, the Potency entry in [1], in assay [2], in [3], in assay [4], in assay [5] and in assay [6] was “inactive” throughout. The Potency entry in [7], in assay [20], in assay [10], in assay [11], in assay [12] and in [13] was “inactive” throughout. For the same compound, the Potency entry in [14], in assay [16], in [18] and in [19] was “inactive” in each case.

As for `CSc1c(Cl)c(Cl)c(Cl)c(Cl)c1Cl`, the Potency result in assay [1], in assay [2], in [3], in assay [4], in assay [5] and in [6] was “inactive” each time. Further, the Potency result in assay [7], in [20], in assay [9], in assay [10], in assay [11] and in assay [12] was “inactive” each time. The Potency result in assay [13], in [15], in assay [16], in [17], in [18] and in assay [19] was “inactive” each time.

As to `O=C(O)Cc1cc(I)c(Oc2ccc(O)c(I)c2)c(I)c1`, the Potency result in assay [1], in [2], in assay [3], in assay [4], in assay [5] and in assay [6] was “inactive” throughout. Further, the Potency entry in [7], in assay [20], in assay [10], in assay [11], in [12] and in [13] was “inactive” each time. Also, the Potency result in assay [16] and in assay [18] was “inactive” in each case. Also, the Potency in assay [9] was 11.5 µM (active).

In the case of `CC1=CCC(C(C)C)C=C1` (centres undefined), the Potency entry in [1], in [2], in assay [3], in assay [4], in [5] and in assay [6] was “inactive” each time. Further, the Potency entry in [7], in assay [20], in assay [9], in assay [10], in [11] and in assay [12] was “inactive” each time. For the same compound, the Potency result in assay [13], in assay [14], in assay [15], in assay [16], in assay [17] and in [18] was “inactive” throughout. Further, the Potency entry in [19] is “inactive”.

As to `CN(C)CCCN1c2ccccc2CCc2ccc(Cl)cc21`, the Potency is 61.1 µM (active) in assay [1]; 40.8 µM (active) and inactive in assay [7]; 61.1 µM (active) and 18.8 µM (active) in assay [19]. In addition, the Potency result in [2], in [3], in [4], in assay [5], in assay [6] and in [20] was “inactive” throughout. The Potency entry in assay [8], in assay [14], in assay [15], in assay [16], in assay [17] and in assay [18] was “inactive” each time.
